Inconclusive results are not listed. Some structures have more than one record in an assay (separate samples or runs), and their calls can disagree. Active and inactive are the calls of the source. How the source made its calls, unless noted: active means hit-call score of the fitted dose curve at least 0.9, where 1 is the maximum; inactive means score below 0.9.
Legend:
[1] = molecular target: Nuclear respiratory factor 1 (Homo sapiens) (UniProt Q16656); assay: ATG_NRF1_CIS: Attagene CIS-FACTORIAL HepG2 Assay for human Nuclear Respiratory Factor 1 (NRF1) Orphan Gene (AID 2282987); conditions: HepG2 NRF1 cis-element reporter, Attagene multiplex; actives raise or lower the signal
Chain of Nuclear respiratory factor 1 (Homo sapiens) (Q16656 whole entry, looked up): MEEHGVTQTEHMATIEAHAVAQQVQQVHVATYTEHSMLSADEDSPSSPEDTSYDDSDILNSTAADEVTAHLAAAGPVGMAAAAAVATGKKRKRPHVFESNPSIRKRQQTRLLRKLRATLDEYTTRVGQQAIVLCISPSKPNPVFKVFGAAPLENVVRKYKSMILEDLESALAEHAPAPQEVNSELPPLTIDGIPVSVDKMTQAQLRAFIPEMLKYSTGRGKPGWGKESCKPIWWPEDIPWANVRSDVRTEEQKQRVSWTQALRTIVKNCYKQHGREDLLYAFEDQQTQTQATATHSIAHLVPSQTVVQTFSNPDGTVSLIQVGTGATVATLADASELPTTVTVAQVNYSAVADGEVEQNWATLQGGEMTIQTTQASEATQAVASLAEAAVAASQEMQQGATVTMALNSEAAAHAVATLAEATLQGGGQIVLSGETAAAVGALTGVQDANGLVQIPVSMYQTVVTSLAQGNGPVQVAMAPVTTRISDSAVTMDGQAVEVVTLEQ
Procedure, shortened: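 Endogenous factor activity was captured via cis-element-driven reporter transcripts in HepG2 cells. Following 24 h chemical treatment, transcripts were quantified by RT-PCR and capillary electrophoresis.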

[2] = ATG_NFI_CIS: Attagene CIS-FACTORIAL HepG2 Assay for human Nuclear Factor I (NFI) (AID 2282989); conditions: HepG2 cis-regulatory reporter, NFI response element transcription; actives raise or lower the signal
Procedure, shortened: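 Cells: human liver HepG2, transiently transfected with promoter-regulated reporter transcription units. Exposure 24 h. Detection: fluorescent RT-PCR products separated by capillary electrophoresis, normalised to DMSO negative control.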

[3] = molecular target: Myc proto-oncogene protein (Homo sapiens) (UniProt P01106); assay: ATG_Myc_CIS: Attagene CIS-FACTORIAL HepG2 Assay for human Myelocytomatosis (Myc) Proto-Oncogene Transcription Factor (AID 2282990); conditions: HepG2, Attagene cis-reporter transcription factor activity; actives raise or lower the signal
Chain of Myc proto-oncogene protein (Homo sapiens) (P01106 whole entry, looked up, the tested form may be a part): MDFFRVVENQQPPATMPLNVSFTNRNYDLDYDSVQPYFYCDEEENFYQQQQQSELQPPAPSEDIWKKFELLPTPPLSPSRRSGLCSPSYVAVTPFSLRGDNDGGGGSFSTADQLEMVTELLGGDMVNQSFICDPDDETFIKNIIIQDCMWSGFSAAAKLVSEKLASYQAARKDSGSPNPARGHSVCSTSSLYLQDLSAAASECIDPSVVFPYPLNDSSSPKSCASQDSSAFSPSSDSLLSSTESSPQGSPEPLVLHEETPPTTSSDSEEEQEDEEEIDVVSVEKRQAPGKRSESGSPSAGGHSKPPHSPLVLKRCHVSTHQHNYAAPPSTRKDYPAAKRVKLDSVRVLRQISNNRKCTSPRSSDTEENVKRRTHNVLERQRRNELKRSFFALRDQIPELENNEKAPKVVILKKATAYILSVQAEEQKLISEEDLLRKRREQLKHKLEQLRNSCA
Procedure, shortened: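 After 24 h chemical treatment of HepG2 cells carrying multiplexed cis-regulated reporter constructs, reporter transcripts quantified by RT-PCR and capillary electrophoresis of fluorescent fragments. Gain or loss fitted against DMSO baseline.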

[4] = ATG_NRF2_ARE_CIS: Attagene CIS-FACTORIAL HepG2 Assay for human Nuclear Factor Erythroid 2 Related Factor 2 (NFR2) response to Antioxidant Response Elements (ARE) (AID 2282992); conditions: HepG2 Attagene ARE/NRF2 reporter, transcription factor activity; actives raise or lower the signal;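 on AC50: reporter mRNA level measured by RT-PCR and capillary electrophoresis fluorescence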
Procedure, shortened: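 Readout: reporter mRNA quantified by RT-PCR plus FAM-labelled primer extension, HpaI digestion and capillary electrophoresis, 24 h after dosing transfected HepG2 cells. Gain or loss of signal is fitted bidirectionally against DMSO baseline.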

[5] = ATG_Oct_MLP_CIS: Attagene CIS-FACTORIAL HepG2 Assay for human Octamer-Binding Transcription Factor (Oct) (AID 2282993); conditions: HepG2 Attagene cis-factorial Oct reporter, mRNA; actives raise or lower the signal
Procedure, shortened: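 HepG2, transient MRTU transfection, cis promoter elements; 24 h dosing; RT-PCR/CE fluorescence read-out of reporter mRNA; fit both directions vs DMSO.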

[6] = BSK_3C_TissueFactor: BioMAP Diversity Plus: 3C Assay for Tissue Factor Biomarker Activity (AID 2282997); conditions: BioMAP 3C HUVEC, tissue factor biomarker readout; actives raise or lower the signal
Procedure, shortened: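 After a 24 h chemical exposure of primary human umbilical vein endothelial cells, Tissue Factor levels were quantified by ELISA.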

[7] = BSK_3C_uPAR: BioMAP Diversity Plus: 3C Assay for Urokinase-type plasminogen activator receptor (uPAR) Biomarker Activity (AID 2282998); conditions: BioMAP 3C HUVEC, uPAR biomarker ELISA; actives raise or lower the signal
Procedure, shortened: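 A multiplexed primary-cell system built on human umbilical vein endothelium was used, with chemical present for 24 h before reading. Cell-surface uPAR was detected by ELISA; signal change in either direction counted against DMSO.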

[8] = BSK_3C_VCAM1: BioMAP Diversity Plus: 3C Assay for Vascular cell adhesion molecule 1 (VCAM1) Biomarker Activity (AID 2282999); conditions: BioMAP 3C HUVEC, VCAM1 ELISA, cytokine-stimulated; actives raise or lower the signal
Procedure, shortened: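 Activity fitted in both directions relative to DMSO, with ELISA measurement of the surface marker on primary HUVEC (3C) at 24 h post-treatment; parallel SRB staining (0.1% SRB, TCA-fixed, 560 nm) flagged overt cytotoxicity.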

[9] = BSK_4H_Eotaxin3: BioMAP Diversity Plus: 4H Assay for Eotaxin 3 Biomarker Activity (AID 2283000); conditions: primary human endothelial cells (HUVEC); actives raise or lower the signal
Procedure, shortened: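 Chemicals were added to human umbilical vein endothelium cultures, and Eotaxin-3 was quantified by ELISA at 24 h. Values were derived by bidirectional fitting with DMSO serving as negative control and activity baseline.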

[10] = molecular target: human Retinoic Acid Receptor beta (RARb), RARB (gene 5915) (UniProt P10826); assay: ATG_RARb_TRANS: Attagene TRANS-FACTORIAL HepG2 Assay for human Retinoic Acid Receptor beta (AID 2283004; active means hit-call score of the fitted dose curve at least 0.9, where 1 is the maximum)
Chain of human Retinoic Acid Receptor beta (RARb), RARB (gene 5915) (P10826 whole entry, looked up): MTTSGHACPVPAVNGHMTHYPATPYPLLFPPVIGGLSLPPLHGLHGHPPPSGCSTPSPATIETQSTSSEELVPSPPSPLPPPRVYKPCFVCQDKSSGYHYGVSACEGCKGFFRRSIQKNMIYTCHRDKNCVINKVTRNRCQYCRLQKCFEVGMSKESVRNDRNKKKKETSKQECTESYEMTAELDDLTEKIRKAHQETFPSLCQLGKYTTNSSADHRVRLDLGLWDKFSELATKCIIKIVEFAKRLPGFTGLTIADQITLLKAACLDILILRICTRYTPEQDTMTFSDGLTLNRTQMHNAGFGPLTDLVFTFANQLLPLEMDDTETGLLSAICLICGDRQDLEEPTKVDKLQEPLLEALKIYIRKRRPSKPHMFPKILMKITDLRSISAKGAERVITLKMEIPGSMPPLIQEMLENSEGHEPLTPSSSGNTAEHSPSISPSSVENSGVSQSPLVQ
Procedure, shortened: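 Transient transfection of HepG2 with multiple reporter units → chemical dosing, 24 h → total RNA isolation → RT with oligo(dT) → reporter-specific PCR, 6-FAM primer extension, HpaI digest → capillary electrophoresis. Positive direction vs DMSO control.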

[11] = molecular target: Retinoic acid receptor alpha (Homo sapiens) (UniProt P10276); assay: ATG_RARa_TRANS: Attagene TRANS-FACTORIAL HepG2 Assay for human Retinoic Acid Receptor alpha (RARa) (AID 2283005; active means hit-call score of the fitted dose curve at least 0.9, where 1 is the maximum)
Chain of Retinoic acid receptor alpha (Homo sapiens) (P10276 whole entry, looked up, the tested form may be a part): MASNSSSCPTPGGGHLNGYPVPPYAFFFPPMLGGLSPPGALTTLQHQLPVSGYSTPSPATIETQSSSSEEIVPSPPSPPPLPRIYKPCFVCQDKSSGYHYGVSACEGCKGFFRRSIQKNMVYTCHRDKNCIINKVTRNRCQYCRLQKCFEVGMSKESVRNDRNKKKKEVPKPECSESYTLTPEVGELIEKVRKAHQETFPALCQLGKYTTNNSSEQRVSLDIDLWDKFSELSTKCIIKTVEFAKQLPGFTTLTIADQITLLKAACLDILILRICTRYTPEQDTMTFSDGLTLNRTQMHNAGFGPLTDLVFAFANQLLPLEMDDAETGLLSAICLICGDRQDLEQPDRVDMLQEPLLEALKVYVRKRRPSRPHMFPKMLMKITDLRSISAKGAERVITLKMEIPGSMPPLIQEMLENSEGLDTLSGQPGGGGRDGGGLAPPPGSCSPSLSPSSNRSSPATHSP
Procedure, shortened: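 Reporter transcripts, measured by RT-PCR with fluorescent labeling and capillary electrophoresis after 24 h dosing, reflect activity of an exogenous human RARa–GAL4 fusion in transiently transfected HepG2. Fitted for increase relative to DMSO.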

[12] = molecular target: Peroxisome proliferator-activated receptor gamma (Homo sapiens) (UniProt P37231); assay: ATG_PPARg_TRANS: Attagene TRANS-FACTORIAL HepG2 Assay for human Peroxisome Proliferator-activated Receptor-gamma (PPARg) (AID 2283007; active means hit-call score of the fitted dose curve at least 0.9, where 1 is the maximum)
Chain of Peroxisome proliferator-activated receptor gamma (Homo sapiens) (P37231 whole entry, looked up, the tested form may be a part): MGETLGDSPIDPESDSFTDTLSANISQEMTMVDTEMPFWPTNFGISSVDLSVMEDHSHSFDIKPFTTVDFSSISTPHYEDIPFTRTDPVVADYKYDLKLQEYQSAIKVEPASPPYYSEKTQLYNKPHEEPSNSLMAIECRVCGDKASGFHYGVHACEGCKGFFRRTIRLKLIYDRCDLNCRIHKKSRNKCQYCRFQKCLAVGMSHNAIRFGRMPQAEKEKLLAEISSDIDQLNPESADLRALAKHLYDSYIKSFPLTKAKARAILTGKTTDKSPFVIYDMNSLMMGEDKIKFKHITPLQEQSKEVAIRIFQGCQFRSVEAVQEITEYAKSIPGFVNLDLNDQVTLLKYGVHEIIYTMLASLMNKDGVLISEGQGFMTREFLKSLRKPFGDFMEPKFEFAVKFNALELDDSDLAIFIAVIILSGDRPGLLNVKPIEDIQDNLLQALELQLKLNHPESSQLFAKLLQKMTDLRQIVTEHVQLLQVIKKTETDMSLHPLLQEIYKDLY
Procedure, shortened: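 Liver-derived HepG2 cells expressing an exogenous NR-Gal4 chimera alongside GAL4-UAS reporter genes; 24 h exposure. Fluorescence of reporter RT-PCR products, separated by capillary electrophoresis, gives mRNA induction relative to DMSO.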

[13] = molecular target: Nuclear receptor subfamily 1 group I member 2 (Homo sapiens) (UniProt O75469); assay: ATG_PXR_TRANS: Attagene TRANS-FACTORIAL HepG2 Assay for human Pregnane X Receptor (PXR) (AID 2283008; active means hit-call score of the fitted dose curve at least 0.9, where 1 is the maximum)
Chain of Nuclear receptor subfamily 1 group I member 2 (Homo sapiens) (O75469 whole entry, looked up, the tested form may be a part): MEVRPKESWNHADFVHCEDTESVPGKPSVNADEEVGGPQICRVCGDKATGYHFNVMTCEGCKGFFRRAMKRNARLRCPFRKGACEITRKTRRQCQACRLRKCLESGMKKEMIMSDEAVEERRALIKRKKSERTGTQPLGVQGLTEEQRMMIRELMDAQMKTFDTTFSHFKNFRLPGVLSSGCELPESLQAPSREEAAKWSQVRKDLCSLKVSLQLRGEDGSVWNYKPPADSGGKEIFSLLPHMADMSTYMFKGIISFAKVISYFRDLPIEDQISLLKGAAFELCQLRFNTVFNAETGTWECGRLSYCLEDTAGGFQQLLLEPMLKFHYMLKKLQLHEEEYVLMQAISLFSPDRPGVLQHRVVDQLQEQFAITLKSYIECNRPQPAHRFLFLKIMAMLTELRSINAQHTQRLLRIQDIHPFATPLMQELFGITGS
Procedure, shortened: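 Trans-factorial format: exogenous NR-Gal4 fusion activity, not endogenous factor, in transfected human HepG2 liver cells. After 24 h dosing, RNA isolated, reverse-transcribed, amplified and resolved by capillary electrophoresis; induction scored versus DMSO.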

[14] = molecular target: human Retinoic Acid Receptor gamma (RARg), RARG (gene 5916) (UniProt P13631); assay: ATG_RARg_TRANS: Attagene TRANS-FACTORIAL HepG2 Assay for human Retinoic Acid Receptor gamma (RARg) (AID 2283009; active means hit-call score of the fitted dose curve at least 0.9, where 1 is the maximum)
Chain of human Retinoic Acid Receptor gamma (RARg), RARG (gene 5916) (P13631 whole entry, looked up, the tested form may be a part): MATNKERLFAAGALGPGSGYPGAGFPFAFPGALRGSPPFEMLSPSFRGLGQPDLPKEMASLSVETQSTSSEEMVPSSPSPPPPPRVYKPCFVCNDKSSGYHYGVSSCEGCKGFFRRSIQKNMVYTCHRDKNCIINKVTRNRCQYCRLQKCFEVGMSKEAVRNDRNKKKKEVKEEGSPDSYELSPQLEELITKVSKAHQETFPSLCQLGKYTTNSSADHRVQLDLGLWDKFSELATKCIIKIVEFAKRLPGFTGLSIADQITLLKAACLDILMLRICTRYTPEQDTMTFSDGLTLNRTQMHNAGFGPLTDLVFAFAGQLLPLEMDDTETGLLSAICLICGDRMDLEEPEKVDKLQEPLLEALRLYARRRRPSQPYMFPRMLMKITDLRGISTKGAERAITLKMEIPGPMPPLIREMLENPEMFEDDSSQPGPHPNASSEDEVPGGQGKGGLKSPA
Procedure, shortened: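 TRANS format measured activity of exogenous NR-GAL4 fusion (RARg) in transfected HepG2 liver cells after 24 h dosing. Induced reporter RNA was detected by RT-PCR/capillary electrophoresis fluorescence, analysed in the positive direction against DMSO.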

[15] = ATG_NF_kB_CIS: Attagene CIS-FACTORIAL HepG2 Assay for human Nuclear Factor Kappa B (NF-kB) (AID 2282991); conditions: HepG2 Attagene cis-factorial NF-kB reporter mRNA; actives raise or lower the signal
Procedure, shortened: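 After 24 h compound incubation, transfected HepG2 cells yield total RNA; reporter cDNA is PCR-amplified, end-labelled with 6-FAM, HpaI-digested and analysed on a genetic analyser. Endogenous factor activity, DMSO-referenced bidirectional fit.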

[16] = molecular target: Cellular tumor antigen p53 (Homo sapiens) (UniProt P04637); assay: ATG_p53_CIS: Attagene CIS-FACTORIAL HepG2 Assay for human p53 Transcription Factor (AID 2282994); conditions: HepG2 p53 cis-element reporter, Attagene mRNA; actives raise or lower the signal
Chain of Cellular tumor antigen p53 (Homo sapiens) (P04637 whole entry, looked up): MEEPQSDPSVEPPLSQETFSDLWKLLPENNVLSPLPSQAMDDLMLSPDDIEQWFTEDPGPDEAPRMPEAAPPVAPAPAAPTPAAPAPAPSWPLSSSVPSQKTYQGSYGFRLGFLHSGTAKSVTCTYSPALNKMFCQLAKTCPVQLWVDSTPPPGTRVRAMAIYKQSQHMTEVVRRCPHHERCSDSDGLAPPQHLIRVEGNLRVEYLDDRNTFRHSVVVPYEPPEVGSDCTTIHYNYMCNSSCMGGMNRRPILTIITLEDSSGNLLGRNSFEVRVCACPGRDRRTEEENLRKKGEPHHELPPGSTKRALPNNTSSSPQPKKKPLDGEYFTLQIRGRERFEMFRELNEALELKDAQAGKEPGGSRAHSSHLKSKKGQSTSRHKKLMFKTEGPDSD
Procedure, shortened: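 Read-out: reporter mRNA by RT-PCR plus capillary electrophoresis with fluorescence detection. Human HepG2 liver cells carried transfected multi-reporter cis-element constructs, dosed 24 h. Gain or loss of signal fitted bidirectionally against DMSO control.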

[17] = molecular target: human Peroxisome Proliferator-activated Receptor delta (PPARd), PPARD (gene 5467) (UniProt Q03181); assay: ATG_PPARd_TRANS: Attagene TRANS-FACTORIAL HepG2 Assay for human Peroxisome Proliferator-activated Receptor delta (PPARd) (AID 2283002; active means hit-call score of the fitted dose curve at least 0.9, where 1 is the maximum)
Chain of human Peroxisome Proliferator-activated Receptor delta (PPARd), PPARD (gene 5467) (Q03181 whole entry, looked up, the tested form may be a part): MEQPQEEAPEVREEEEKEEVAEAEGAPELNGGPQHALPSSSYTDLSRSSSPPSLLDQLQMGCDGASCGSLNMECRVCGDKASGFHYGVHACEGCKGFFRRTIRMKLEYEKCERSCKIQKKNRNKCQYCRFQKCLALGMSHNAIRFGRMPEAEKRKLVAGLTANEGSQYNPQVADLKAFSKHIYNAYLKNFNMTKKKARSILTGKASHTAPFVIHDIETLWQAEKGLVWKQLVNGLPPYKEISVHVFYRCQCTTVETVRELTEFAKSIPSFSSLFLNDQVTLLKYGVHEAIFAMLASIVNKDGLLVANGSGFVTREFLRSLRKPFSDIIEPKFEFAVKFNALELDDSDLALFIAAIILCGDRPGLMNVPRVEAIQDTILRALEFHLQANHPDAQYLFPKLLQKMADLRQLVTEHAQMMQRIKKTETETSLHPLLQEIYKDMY
Procedure, shortened: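 Read-out is induced reporter mRNA, quantified by RT-PCR with fluorescent labelling and capillary electrophoresis after 24 h dosing. Cells are HepG2 transiently carrying multiple GAL4-UAS reporter units driven by exogenous NR-GAL4 chimeras; DMSO serves as baseline.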

[18] = molecular target: human Peroxisome Proliferator-activated Receptor alpha (PPARa), PPARA (gene 5465) (UniProt Q07869); assay: ATG_PPARa_TRANS: Attagene TRANS-FACTORIAL HepG2 Assay for human Peroxisome Proliferator-activated Receptor alpha (PPARa) (AID 2283001; active means hit-call score of the fitted dose curve at least 0.9, where 1 is the maximum)
Chain of human Peroxisome Proliferator-activated Receptor alpha (PPARa), PPARA (gene 5465) (Q07869 whole entry, looked up, the tested form may be a part): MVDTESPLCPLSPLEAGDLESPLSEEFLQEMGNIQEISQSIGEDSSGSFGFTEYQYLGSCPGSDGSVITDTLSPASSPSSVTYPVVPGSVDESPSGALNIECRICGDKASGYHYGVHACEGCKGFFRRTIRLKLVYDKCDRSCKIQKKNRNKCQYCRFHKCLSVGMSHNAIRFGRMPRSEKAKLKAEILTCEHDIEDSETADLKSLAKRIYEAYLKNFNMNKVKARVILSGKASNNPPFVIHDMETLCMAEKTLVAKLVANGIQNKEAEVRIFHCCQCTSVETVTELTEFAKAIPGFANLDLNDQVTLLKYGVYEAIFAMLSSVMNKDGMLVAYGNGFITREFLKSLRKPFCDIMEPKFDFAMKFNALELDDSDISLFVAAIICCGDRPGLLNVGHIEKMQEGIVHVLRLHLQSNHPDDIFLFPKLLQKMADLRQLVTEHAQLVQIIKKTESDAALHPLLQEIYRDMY
Procedure, shortened: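 Reporter transcripts quantified by RT-PCR plus capillary electrophoresis after 24 h treatment, fitted upward relative to DMSO. Cells: human HepG2 transiently carrying multiple GAL4-UAS reporter units driven by NR-Gal4 chimeras.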

[19] = BSK_3C_Proliferation: Cell Proliferation Assessment in the BioMAP Diversity Plus: 3C Assay (AID 2283006); conditions: primary human endothelial cells (HUVEC);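 further: potency may reflect either rise or fall in cell number versus DMSO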
Procedure, shortened: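 Cells (human umbilical vein endothelial, sub-confluent) receive test chemical; after 48 h they are fixed in 10% trichloroacetic acid, stained with 0.1% SRB and read at 560 nm. Activity is referenced to DMSO, fitting increases and decreases.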

[20] = read-out: Intercellular Adhesion Molecule 1 (ICAM1), ICAM1 (gene 3383); assay: BSK_3C_ICAM1: BioMAP Diversity Plus: 3C Assay for Intercellular Adhesion Molecule 1 (ICAM1) Biomarker Activity (AID 2283003); conditions: primary human endothelial cells (HUVEC); actives raise or lower the signal
Procedure, shortened: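 Chemicals are dosed onto primary human umbilical vein endothelium (3C system). After 24 h, ICAM-1 is measured by ELISA, and responses are fitted bidirectionally relative to DMSO.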

Measured: AC50

CCCSP(=O)(OCC)SCCC
inactive: [1] | [2] | [3] | [5] | [6] | [7] | [8] | [9] | [10] | [11] | [12] | [13] | [14]
active: [4] 40.9 µM

CCOP(=O)(NC(C)C)Oc1ccc(SC)c(C)c1 (stereo unspecified)
active: [4] 5.22 µM | [5] 11.2 µM | [12] 32.3 µM
inactive: [1] | [2] | [3] | [15] | [16] | [6] | [7] | [8] | [9] | [17] | [10] | [11] | [13] | [14]

Cc1ccn2nc(S(=O)(=O)Nc3c(F)cccc3F)nc2n1
inactive: [1] | [2] | [3] | [4] | [5] | [6] | [7] | [8] | [9] | [18] | [12] | [13] | [14]

CCc1cccc(CC)c1N(COC)C(=O)CCl
inactive: [1] | [2] | [15] | [6] | [7] | [17] | [13] | [14]
active: [3] 2.68 µM | [4] 3.31 µM | [5] 3.21 µM | [8] 31.4 µM | [9] 22.4 µM | [19] 28.5 µM | [12] 1.79 µM

CCCCSP(=O)(SCCCC)SCCCC
inactive: [1] | [2] | [16] | [6] | [8] | [9] | [18] | [17] | [10] | [13] | [14]
active: [3] 83.2 µM | [4] 18.3 µM | [5] 11.8 µM | [7] 28.7 µM | [19] 29.5 µM | [12] 30.5 µM

CN(C)[C@@H]1C(=O)C(C(N)=O)=C(O)[C@@]2(O)C(=O)C3=C(O)c4c(O)cccc4[C@@](C)(O)[C@H]3[C@H](O)[C@@H]12
active: [4] 20.8 µM | [5] 13.6 µM | [9] 33 µM
inactive: [1] | [2] | [3] | [4] | [5] | [6] | [7] | [8] | [9] | [18] | [20] | [12] | [13]

COc1cccc(C(=O)NN(C(=O)c2cc(C)cc(C)c2)C(C)(C)C)c1C
inactive: [1] | [2] | [3] | [15] | [4] | [5] | [16] | [6] | [7] | [8] | [9] | [10] | [11] | [12] | [13]

CC[C@H](C)[C@H]1O[C@]2(C=C[C@@H]1C)C[C@@H]1C[C@@H](C/C=C(\C)[C@@H](O[C@H]3C[C@H](OC)[C@@H](O[C@H]4C[C@H](OC)[C@@H](NC)[C@H](C)O4)[C@H](C)O3)[C@@H](C)/C=C/C=C3\CO[C@@H]4[C@H](O)C(C)=C[C@@H](C(=O)O1)[C@]34O)O2
inactive: [1] | [2] | [3] | [4] | [5] | [16] | [6] | [18] | [12]
active: [7] 1.93 µM | [8] 6.56 µM | [9] 5.75 µM | [20] 9.48 µM | [19] 1.68 µM

Reference: PubChem BioAssay (EPA / NIEHS)
